Here are results for 5 compounds from PubChem BioAssay.

Calls of active or inactive are those of the source.

In assay [1] the test system is Plasmodium falciparum Sir2 (PF13_0152, Sir2A). In words: Plasmodium falciparum Sir2A binding compounds – biochemical, small-molecule microarray, 635 nm fluorescence, primary screen (AID 1098).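 Also: score merges spot fluorescence intensity with its signal-to-noise ratio.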 The conditions noted are these: fluorescence 635 nm, higher = more signal.
Assay [2] is described as follows: probe aDKK1 binding to arrayed compounds – biochemical, biotinylated probe, 635/667 nm fluorescence, primary screen (AID 1099).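 Also: score merges 667nm spot fluorescence with signal to noise across triplicate slides.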 The conditions noted are these: small-molecule microarray, higher = more signal.
The nature of assay [3]: probe aCHRDL2 binding to arrayed compounds – biochemical, biotinylated probe, 635/667 nm fluorescence, primary screen (AID 1100). The conditions noted are these: small-molecule microarray, higher = more signal.
Assay [4] in a line: change in splice reporter luminescence, either direction, cell-based, HEK293, spliceosome inhibition project, primary screen (AID 1101).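 Also: HEK293 cells carrying a splicing-competent luciferase reporter gene; test concentration not given here.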 The note with it: HEK293 splicing luciferase reporter, 24 h, higher = more signal, called active from +8 up or from −8 down.
In assay [5] the target is Fibroblast growth factor 10 (Homo sapiens) (UniProt O15520). In words: compounds binding fibroblast growth factor 10 – biochemical, small-molecule microarray, 635 nm fluorescence, primary screen (AID 1102). The note with it: FGF10 binding, fluorescence 635 nm, higher = more signal.
Sequence of Fibroblast growth factor 10 (Homo sapiens) (O15520 whole entry, looked up): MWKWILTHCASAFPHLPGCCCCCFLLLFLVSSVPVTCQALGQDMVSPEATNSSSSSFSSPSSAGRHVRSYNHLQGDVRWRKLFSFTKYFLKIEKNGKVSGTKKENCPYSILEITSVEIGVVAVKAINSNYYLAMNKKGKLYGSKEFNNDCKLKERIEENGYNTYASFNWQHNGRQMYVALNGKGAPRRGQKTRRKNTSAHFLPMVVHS
The test system of assay [6] is glycogen synthase kinase-3 (GSK3A per assay name; protocol says GSK3B). The experiment in a line: compounds binding glycogen synthase kinase-3 – biochemical, small-molecule microarray, 635 nm fluorescence, GSK3A, primary screen (AID 1103). Also: the record names both GSK3A and GSK3B. The conditions noted are these: fluorescence 635 nm, higher = more signal.
Assay [7] concerns the target Epidermal growth factor receptor (Homo sapiens) (UniProt P00533). In words: compounds binding epidermal growth factor receptor – biochemical, small-molecule microarray, 635 nm fluorescence, primary screen (AID 1104).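 Also: score merges 667 nm emission intensity with spot signal to noise over triplicate slides.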 The note with it: EGFR binding, higher = more signal.
Assay [8] has as its target Follistatin-related protein 3 (Homo sapiens) (UniProt O95633). The experiment in a line: compounds binding follistatin-related protein 3 – biochemical, small-molecule microarray, 635 nm fluorescence, primary screen (AID 1105).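 Also: score merges emission near 667 nm and signal to noise per printed spot across three slides.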 The note with it: FSTL3 binding, higher = more signal.
Assay [9] deals with Dickkopf-related protein 1 (Homo sapiens) (UniProt O94907). In words: small molecules binding DKK1 protein – biochemical, small-molecule microarray, 635 nm fluorescence scan, primary screen (AID 1106).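 Also: score merges emission near 667 nm with signal to noise over three replicate slides.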 The note with it: higher = more signal.
Sequence of Dickkopf-related protein 1 (Homo sapiens) (O94907 whole entry, looked up): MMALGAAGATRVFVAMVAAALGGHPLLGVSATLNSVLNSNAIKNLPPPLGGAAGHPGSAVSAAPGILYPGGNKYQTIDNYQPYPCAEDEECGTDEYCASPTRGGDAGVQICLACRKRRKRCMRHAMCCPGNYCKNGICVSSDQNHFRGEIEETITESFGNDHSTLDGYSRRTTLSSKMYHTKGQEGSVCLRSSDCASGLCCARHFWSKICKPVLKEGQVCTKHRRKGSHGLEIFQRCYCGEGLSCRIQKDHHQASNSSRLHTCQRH
The subject of assay [10] is Inhibin beta A chain (activin A). The experiment in a line: small molecules binding activin A – biochemical, small-molecule microarray, 635 nm fluorescence scan, primary screen (AID 1107).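 Also: mouse activin A protein probed at 4.33 µg/mL on printed slides; score merges bound-protein fluorescence near 667 nm with spot signal-to-noise.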 The note with it: INHBA, higher = more signal.
Assay [11] concerns Human papillomavirus type 1a protein E7 (residues 44-93). In words: small molecules binding HPV E7 44-93 – biochemical, small-molecule microarray, residues 44-93, 635 nm fluorescence, primary screen (AID 1108).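 Also: E7 fragment applied at 1 µg/mL in TBST for 1 h at 4 C; score combines spot fluorescence with its signal to noise ratio.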 The conditions noted are these: fluorescence 635 nm, higher = more signal.
A short description of assay [12]: hepatitis C replication reporter changes, two-sided – Huh7 cells, luciferase reporter, HCV replication inhibitor project, primary screen (AID 1109).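 Also: huh7 hepatoma cells harbouring a luciferase neomycin HCV replicon reporter; luciferase luminescence as measure of HCV replicon replication; test concentration not given here.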 The conditions noted are these: Huh7 HCV replicon luciferase reporter, 48 h; higher = more signal. For orientation: In a reporter assay the amount or activity of a reporter protein is the signal.
Assay [13] deals with Left-right determination factor 2 (Homo sapiens) (UniProt O00292). The experiment in a line: small molecules binding LEFTY2 protein – biochemical, small-molecule microarray, 635 nm fluorescence scan, primary screen (AID 1110). The note with it: higher = more signal.
Sequence of Left-right determination factor 2 (Homo sapiens) (O00292 whole entry, looked up): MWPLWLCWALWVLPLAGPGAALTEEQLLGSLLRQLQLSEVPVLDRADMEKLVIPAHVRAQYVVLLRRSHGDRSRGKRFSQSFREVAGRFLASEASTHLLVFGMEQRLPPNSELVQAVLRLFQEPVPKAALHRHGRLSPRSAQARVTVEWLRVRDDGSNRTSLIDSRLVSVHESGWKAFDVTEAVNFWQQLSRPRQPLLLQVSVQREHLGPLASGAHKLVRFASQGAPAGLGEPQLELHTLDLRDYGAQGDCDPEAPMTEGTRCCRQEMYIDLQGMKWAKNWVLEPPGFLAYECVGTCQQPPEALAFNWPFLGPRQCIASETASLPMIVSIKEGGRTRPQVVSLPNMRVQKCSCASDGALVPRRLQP
Assay [14] deals with Calmodulin-1 (Homo sapiens) (UniProt P0DP23). In words: small molecules binding calmodulin-1 with EGTA – biochemical, small-molecule microarray, Cy5-labelled CALM1, profiling panel (AID 1111).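 Also: labelled calmodulin applied in Tris saline Tween buffer holding calcium plus EGTA and DTT.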 The conditions noted are these: Cy5-CALM1 binding fluorescence, higher = more signal.
The target is the same in assay [15]. The experiment in a line: small molecules binding Ca-loaded calmodulin-1 – biochemical, small-molecule microarray, Cy5-labelled CALM1, plus calcium, artefact control for SMM control-protein annotation, profiling panel (AID 1112).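 Also: score merges spot fluorescence with signal to noise from triplicate slides.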 The conditions noted are these: Cy5-CALM1 binding fluorescence, higher = more signal.
The nature of assay [16]: probe aWnt5a binding to arrayed compounds – biochemical, biotinylated probe, 635/667 nm fluorescence, primary screen (AID 1113).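 Also: score merges 667 nm fluorescence intensity with signal-to-noise per printed feature.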 The conditions noted are these: small-molecule microarray, higher = more signal.
Assay [17] can be described thus: probe aShh binding to arrayed compounds – biochemical, biotinylated probe, 635/667 nm fluorescence, primary screen (AID 1114).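 Also: probe is biotin-labelled aShh protein from a stem cell growth factor screen; measures binding of labelled protein to compounds printed on the slide; score merges feature fluorescence at 667 nm with signal-to-noise.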 The note with it: small-molecule microarray, higher = more signal.
The nature of assay [18]: probe aNog binding to arrayed compounds – biochemical, biotinylated probe, 635/667 nm fluorescence, primary screen (AID 1115).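 Also: probe is biotinylated aNog protein used at 0.15 µg/mL for 1 h at 4 C; z-score combines 667 nm fluorescence of each spot with its signal to noise.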 The note with it: small-molecule microarray, higher = more signal.
Assay [19] deals with Torsin-1A-interacting protein 1 (Homo sapiens) (UniProt Q5JTV8). The experiment in a line: compound microarray binding of lysate hLAP1 – cell lysate, small-molecule microarray, COS7 lysate, 635/667 nm fluorescence, primary screen (AID 1116). The conditions noted are these: 635 nm fluorescence, higher = more signal.
Sequence of Torsin-1A-interacting protein 1 (Homo sapiens) (Q5JTV8 whole entry, looked up): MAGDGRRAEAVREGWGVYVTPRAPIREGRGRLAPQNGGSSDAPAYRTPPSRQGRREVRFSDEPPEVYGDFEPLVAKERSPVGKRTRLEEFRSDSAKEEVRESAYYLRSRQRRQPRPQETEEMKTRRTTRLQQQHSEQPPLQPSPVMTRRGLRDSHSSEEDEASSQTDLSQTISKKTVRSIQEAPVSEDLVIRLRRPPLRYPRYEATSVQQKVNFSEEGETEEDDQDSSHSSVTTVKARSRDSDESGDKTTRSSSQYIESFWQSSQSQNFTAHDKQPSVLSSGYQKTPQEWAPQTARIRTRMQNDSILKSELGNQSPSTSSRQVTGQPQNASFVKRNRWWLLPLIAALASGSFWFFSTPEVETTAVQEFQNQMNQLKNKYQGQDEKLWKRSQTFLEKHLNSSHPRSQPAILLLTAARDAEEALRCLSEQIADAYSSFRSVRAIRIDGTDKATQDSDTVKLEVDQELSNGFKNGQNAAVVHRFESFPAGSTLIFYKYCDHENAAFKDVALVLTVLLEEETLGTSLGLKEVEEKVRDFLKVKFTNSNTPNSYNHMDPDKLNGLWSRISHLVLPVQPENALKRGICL
Assay [20] concerns the target Alpha-bungarotoxin (Bungarus multicinctus) (UniProt P60615). In words: compounds binding labelled alpha-BTX control protein – biochemical, small-molecule microarray, Alexa647 label, 635/667 nm fluorescence, artefact control for SMM control protein annotation, profiling panel (AID 1117). The note with it: alpha-BTX-A647 binding fluorescence, higher = more signal.

Sequence of Follistatin-related protein 3 (Homo sapiens) (O95633 whole entry, looked up): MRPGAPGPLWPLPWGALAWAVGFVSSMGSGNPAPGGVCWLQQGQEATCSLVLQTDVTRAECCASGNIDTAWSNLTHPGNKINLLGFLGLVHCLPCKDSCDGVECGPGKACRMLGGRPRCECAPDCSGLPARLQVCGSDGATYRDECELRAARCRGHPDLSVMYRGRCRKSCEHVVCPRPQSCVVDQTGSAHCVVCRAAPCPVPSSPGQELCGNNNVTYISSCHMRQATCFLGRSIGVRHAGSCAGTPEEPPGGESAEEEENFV
Sequence of Alpha-bungarotoxin (Bungarus multicinctus) (P60615 whole entry, looked up): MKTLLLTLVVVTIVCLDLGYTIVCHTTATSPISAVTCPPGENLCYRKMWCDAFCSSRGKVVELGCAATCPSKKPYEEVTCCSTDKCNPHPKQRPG
Sequence of Epidermal growth factor receptor (Homo sapiens) (P00533 whole entry, looked up): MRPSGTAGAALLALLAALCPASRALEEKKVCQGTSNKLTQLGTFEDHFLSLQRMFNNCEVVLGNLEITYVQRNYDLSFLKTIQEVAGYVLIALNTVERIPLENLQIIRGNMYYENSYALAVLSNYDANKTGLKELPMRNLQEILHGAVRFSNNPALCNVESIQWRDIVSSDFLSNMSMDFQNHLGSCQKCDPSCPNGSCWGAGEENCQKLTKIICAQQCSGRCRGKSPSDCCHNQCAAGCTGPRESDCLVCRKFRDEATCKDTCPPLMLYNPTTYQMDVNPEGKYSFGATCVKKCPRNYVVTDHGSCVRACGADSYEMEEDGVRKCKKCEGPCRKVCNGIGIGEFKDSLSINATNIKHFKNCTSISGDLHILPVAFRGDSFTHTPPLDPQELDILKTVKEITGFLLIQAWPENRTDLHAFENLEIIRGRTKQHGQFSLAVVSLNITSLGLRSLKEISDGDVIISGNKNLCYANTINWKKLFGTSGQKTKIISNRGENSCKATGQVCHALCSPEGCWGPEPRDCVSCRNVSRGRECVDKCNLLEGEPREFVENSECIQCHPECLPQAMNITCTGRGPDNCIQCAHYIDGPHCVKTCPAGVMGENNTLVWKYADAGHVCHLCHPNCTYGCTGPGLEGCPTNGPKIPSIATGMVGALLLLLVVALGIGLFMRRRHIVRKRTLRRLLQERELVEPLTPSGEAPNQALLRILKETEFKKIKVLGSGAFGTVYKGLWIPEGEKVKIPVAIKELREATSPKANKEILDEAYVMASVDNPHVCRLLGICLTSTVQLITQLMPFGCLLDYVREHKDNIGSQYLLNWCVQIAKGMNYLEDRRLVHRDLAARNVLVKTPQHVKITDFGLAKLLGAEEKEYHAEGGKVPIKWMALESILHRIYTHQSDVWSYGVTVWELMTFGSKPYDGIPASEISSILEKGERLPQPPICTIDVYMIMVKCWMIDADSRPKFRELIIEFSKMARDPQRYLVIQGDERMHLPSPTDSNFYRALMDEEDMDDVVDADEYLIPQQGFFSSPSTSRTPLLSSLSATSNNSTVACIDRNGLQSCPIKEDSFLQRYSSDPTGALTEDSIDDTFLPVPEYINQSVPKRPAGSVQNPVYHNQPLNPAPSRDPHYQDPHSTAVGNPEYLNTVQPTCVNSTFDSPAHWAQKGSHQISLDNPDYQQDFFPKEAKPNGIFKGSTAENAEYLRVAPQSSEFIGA

`COc1ccc(CCNC(=O)[C@@]2(Sc3ccc(C)cc3)CC(=O)N(C3Cc4ccccc4C3)[C@@H]2c2ccc(CO)cc2)cc1`: the composite z-score in assay [1] is 0.672; in [2], 0.167; in [3], -0.0208; in [5], 1.78; in assay [6], 1.27; in [7], 0.494. Moreover, the composite z-score in [8] was 1.51; in assay [9], 2.06; in assay [10], 1.23; in [11] it was 1.42; in assay [13], 1.25; in assay [14], 1.07. Also, the composite z-score in assay [15] came out at 0.616; in assay [16], 0.0799; in assay [17] it was 0.171; in assay [18] it was 0.557; in assay [19], 2.01; in assay [20] it was 0.535. Besides, the z-score in assay [4] is -1.67 (inactive); in [12] it was -3.04.
In the case of `CN(C)C(=O)[C@@]1(CCS(=O)(=O)c2ccccc2)N=C(c2ccc(OCCCO)cc2)O[C@H]1c1ccccc1`, the composite z-score in assay [1] is 1.32; in assay [2], 0.415; in assay [3], 0.854; in assay [5], 0.961; in assay [6], 1.29; in assay [7], -0.806. For the same compound, the composite z-score in assay [8] was 0.455; in [9] it was -0.94; in assay [10] it was 0.54; in assay [11], 1.46; in assay [13] it was -0.757; in assay [14] it was 1.47. Also, the composite z-score in assay [15] was 0.759; in assay [16], 0.16; in assay [17] it was 0.207; in [18] it was 0.812; in assay [19], 1.84; in [20], 1.9. For the same compound, the values for the z-score in assay [4] and in assay [12] were 2.27 (inactive) and -1.76, respectively.
`O=C1O[C@@H](c2ccccc2)[C@@H](c2ccccc2)N2[C@@H](c3ccc(O)cc3)[C@]3(C(=O)Nc4ccc(C#CC5=CCCCC5)cc43)[C@@H](C(=O)NC[C@H](O)c3ccccc3)[C@H]12`: the composite z-score in [1] was 1.12; in assay [2] it was 0.603; in [3], 0.757; in assay [5], 1.41; in assay [6] it was 1.28; in assay [7], 0.829. Further, the composite z-score came out at 1.42 in assay [8]; 1.49 in assay [9]; 1.02 in assay [10]; 1.4 in [11]; 0.915 in [13]; 1.11 in assay [14]. Moreover, the composite z-score in assay [15] was 0.293; in assay [16], 0.0964; in [17], -0.0769; in [18], 0.654; in [19], 1.52; in [20], 0.774. In addition, the z-score in assay [4] is -1.41 (inactive); in assay [12] it was -1.31.
Take `C=C(/C(=C/C[C@@H](OC(C)=O)c1cccc(OCCO)c1)c1cc(C(=O)OC)ccc1OC)C(C)C`: the composite z-score in assay [1] is 0.628; in [2], 0.153; in assay [3] it was -0.0171; in assay [5], 0.855; in assay [6] it was -0.298; in assay [7] it was -0.122. Further, the composite z-score is 0.533 in [8]; -0.35 in assay [9]; 0.632 in [10]; 0.522 in [11]; 0.256 in assay [13]; -0.343 in assay [14]. In addition, the composite z-score in assay [15] is -0.563; in assay [16] it was -0.221; in assay [17], -0.221; in [18], -0.223; in assay [19], 0.189; in assay [20], 0.215. The z-score is -0.0584 (inactive) in assay [4] and -1.53 in [12].
As to `COC(=O)[C@@]1(Cc2ccc(OC)cc2)[C@@H]2C(=CC(=O)[C@H]2CC(=O)C(=O)N(C)C)CN1C(=O)c1ccccc1`, the composite z-score in assay [1] was 0.86; in [2], 1.22; in [3] it was 1.09; in assay [5] it was 0.945; in assay [6], 1.07; in assay [7], -0.208. Besides, the composite z-score in [8] is 1.03; in [9] it was -0.568; in assay [10], 0.928; in assay [11], 1.42; in assay [13], -0.195; in [14] it was 2.21. The composite z-score in assay [15] amounted to 0.775; in assay [16], 0.268; in assay [17] it was 0.1; in assay [18], 2.25; in [19], 0.755; in [20], 0.923. The figures for the z-score in assay [4] and in assay [12] were -2.59 (inactive) and -2.8, respectively.
